High-throughput results as filed in PubChem BioAssay.
HEK293 cAMP cs: counter-screen for TSHR agonists: cAMP increase in parental HEK293 | parental HEK293 CNG cAMP sensor, membrane potential fluorescence | Potency, µM (doses to about 57.1 µM), for the others: at the top dose activation, actives largely listed as activators | 73,000 compounds, 2.5% hits | AID 938; also: % of control where 0% means no effect; nearly all actives have a fitted effect of over 55% in size
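Counterscreen for endogenous-receptor signalling: CNG-channel HEK 293 cells report cAMP rise by membrane depolarization. After 60 min dye equilibration with 100 uM RO 20-1724, compounds incubated 30 min before bottom-read fluorescence at 590 nm.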
GBA activity: modulators of human glucocerebrosidase. P04062. purified enzyme, resorufin glucoside fluorescence (screen aimed at inhibitors), 20 min. Potency, µM. 48,000 compounds, 1.1% hits. AID 360; in the data active = potency below about 15 µM; inconclusive = mostly about 16 µM to 33 µM;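 also: the screen sought inhibitors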
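Normal human glucocerebrosidase (0.2 nM final) was assayed with resorufin β-D-glucopyranoside (30 uM final) in 50mM citric acid/KH2PO4, 10mM sodium taurocholate, 0.01% tween-20, pH 5.9. Compounds were titrated; fluorescence (Ex 548, Em 600) read after 20 min at RT.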
TSHR agonist: activates the human thyroid stimulating hormone receptor | HEK293-CNG-TSHR cells (CNG channel as cAMP sensor), membrane potential dye, cAMP | Potency, µM (highest dose often 57.1 µM), for the others: at the highest dose activation, usual class: activators | 73,000 compounds, 0.48% hits; active = well fitted activation curve with a large enough effect in the main read-out, with a control signal flat, not every such curve was filed as active; inconclusive = small, poorly fitted or top-dose-only effect, or a change in a side signal; inactive = no such curve, though single readings can be large or run the other way; % of control where 0% means no effect;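 also: the control signal comes from parental cells without the receptor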
Target sequence (P16473 whole entry, looked up): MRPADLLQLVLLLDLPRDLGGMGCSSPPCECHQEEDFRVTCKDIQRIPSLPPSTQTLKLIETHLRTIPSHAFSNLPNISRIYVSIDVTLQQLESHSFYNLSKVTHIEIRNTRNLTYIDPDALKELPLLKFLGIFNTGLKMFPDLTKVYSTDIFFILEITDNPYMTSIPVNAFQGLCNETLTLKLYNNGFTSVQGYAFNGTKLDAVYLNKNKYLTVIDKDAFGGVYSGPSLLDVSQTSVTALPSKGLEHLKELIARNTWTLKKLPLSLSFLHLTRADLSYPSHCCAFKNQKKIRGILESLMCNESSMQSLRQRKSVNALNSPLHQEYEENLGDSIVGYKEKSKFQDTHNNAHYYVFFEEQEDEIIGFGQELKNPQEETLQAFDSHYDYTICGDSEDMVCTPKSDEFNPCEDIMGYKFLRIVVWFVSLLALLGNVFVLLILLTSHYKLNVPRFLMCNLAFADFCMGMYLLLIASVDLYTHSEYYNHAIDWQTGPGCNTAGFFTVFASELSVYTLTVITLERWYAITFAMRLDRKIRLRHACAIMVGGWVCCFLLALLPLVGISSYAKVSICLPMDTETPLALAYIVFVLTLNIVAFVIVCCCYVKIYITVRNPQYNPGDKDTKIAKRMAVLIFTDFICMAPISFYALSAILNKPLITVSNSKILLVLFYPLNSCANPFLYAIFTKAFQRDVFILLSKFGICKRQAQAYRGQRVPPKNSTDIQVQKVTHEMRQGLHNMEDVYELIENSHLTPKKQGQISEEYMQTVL
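cAMP rise detected as CNG-channel membrane depolarization by fluorescent dye (emission 590 nm), 30 min after compound, following 60 min dye loading containing 100 uM RO 20-1724 at room temperature. Cells: TSHR/CNG HEK 293, with parental CNG HEK 293 as control.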
ERK AVP inh: inhibitors of vasopressin-stimulated ERK signaling pathway. 72,000 compounds, 0.99% hits. Potency, µM (series often up to 57.5 µM), for the others: top-dose activity, negative = inhibition, actives largely listed as inhibitors. HEK293-V1b, vasopressin-stimulated pERK AlphaScreen; also: % is scaled to controls: 0 for no effect and ±100 for the full control effect; nearly all actives have a fitted effect of over 55% in size
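Overnight-seeded V1b-HEK293 cells in 1% FBS got compound, then vasopressin (25 nM final, 5 min, 37C), then lysis buffer. AlphaScreen detection of phospho-ERK; activity normalized to basal and full-stimulation controls.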
FLuc inh: inhibitors of firefly luciferase; purified firefly luciferase, luminescence, 8 min; 72,000 compounds, 2.2% hits; Potency, µM (titrated, usually from 57.1 µM), for the others: at the highest dose activity change, negative = inhibition, hits mostly inhibitors; P08659; also: % is scaled to controls: 0 for no effect and ±100 for the full control effect; nearly all actives have a fitted effect of over 40% in size
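Substrate buffer containing 10 uM ATP (pH 7.2 imidazole, Mg2+, KCl, detergent, BSA) is dispensed, compound pinned in, then luciferase/luciferin detector mix added. After 8 min at ambient temperature, light output is measured.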
PK Bst: alters activity of Bacillus stearothermophilus pyruvate kinase. AID 361. 51,000 compounds, 1.2% hits. Potency, µM. purified pyruvate kinase, luminescence ATP production; ribose 5-phosphate activator present at AC10; in the data active = potency below about 11 µM; inconclusive = mostly about 12 µM to 25 µM;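 the screen sought inhibitors and activators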;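 also: scaled between full activation by ribose 5 phosphate and full inhibition by luteolin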
* hit, by the source's call; i = inactive; u = inconclusive; x = no result shown; ! = not confirmed by another sample; [ ] = dose if it differs, or a comment. The list is not random: actives were taken first. Their share in the collection is about 6.1%. Unless noted, calls follow the shape of the dose curve; as a rule, active = well fitted curve in the direction sought with a large enough effect; inconclusive = small, poorly fitted or top-dose-only effect, or another doubt; inactive = no such curve, though single readings can be large; an effect the other way counts as inactive or inconclusive. Potency is read from the fitted curve at half-maximal effect.

SMILES	HEK293 cAMP cs	GBA activity	TSHR agonist	ERK AVP inh	FLuc inh	PK Bst
COc1cccc(/C=N/n2c(-c3ccco3)nc3ccccc3c2=O)c1	16µM*	>77	u	-1%	-1%	>57
OC1(C(O)(c2ccc(-c3ccccc3)cc2)c2ccc(-c3ccccc3)cc2)CCCCC1	2%[11.4 µM]	x	-1%[11.4 µM]	29%[11.5 µM]	2%[11.4 µM]	x
COc1ccc(CCC(=O)c2c(O)cc(O[C@@H]3O[C@H](CO)[C@@H](O)[C@H](O)[C@H]3O[C@@H]3O[C@@H](C)[C@H](O)[C@@H](O)[C@H]3O)cc2O)cc1O	u	x	u	-27%	x	x
C[C@H]1C2=C3C(CC[C@H]4C(OCc5ccc(F)cc5C(F)(F)F)OC[C@](C)([C@@H]34)N(C(=O)OC(C)(C)C)C2)C(CO)C1CO (stereo not given in full)	8%	x	-5%	2%	x	x
CC(=O)NC(c1ccco1)c1ccc2cccnc2c1O (stereo not given)	2%	x	1%	16µM*	1%	x
Cc1ccc(-c2cc(C(F)F)n3ncc(C(=O)N4CCN(c5ccccn5)CC4)c3n2)cc1	32µM*	x	u	-10%	-1%	x
CC(=O)Nc1ccc(C(=O)Nc2ccc(S(=O)(=O)NCC3CCCO3)cc2)cc1 (stereo not given)	7%	i	-6%	-1%	0%	>57
COC(=O)CNc1c(-c2ccccn2)nc2ccc(Br)cn12	-7%	>77	0%[11.4 µM]	7%	13µM*	u
Cc1ccc(S(=O)(=O)OCC(=O)O)cc1	13%[11.4 µM]	x	0%[11.4 µM]	-1%[11.5 µM]	1%[11.4 µM]	x
O=C1c2ccccc2S(=O)(=O)N1Cc1nc2ccccc2s1	3%	>77	-3%	14%	u	x
O=C(c1cc(-c2cccc(O)c2)on1)N1CCOCC1	-2%	x	-5%	u	13µM*	x
COC(=O)c1cc(-c2ccc(OC)c(OC)c2)n[nH]1	2%	>77	1%	-14%	-7%	x
O=C(Nc1cccc2nsnc12)c1cccs1	-16%	u	4%	-6%	16µM*!	>11
c1ccc(CNc2ncnc3ccccc23)cc1	u	>77	u	25µM*	0%	>57
COc1ccc(Cc2nnc(SCc3nc4ccccc4c(=O)[nH]3)n2C)cc1	17%	>77	1%	u	-1%	>57
COc1ccc(NC(=O)Nc2cccc(C(=O)N3CCOCC3)c2)cc1OC	x	x	x	x	-8%[25.5 µM]	>26
COc1nc(Nc2nc3ccccc3c(=O)[nH]2)nc2ccc(C)cc12	7%[11.4 µM]	x	3%[11.4 µM]	-13%	2%	x
O=C1C2=CC[C@H]3C(=O)N(Cc4ccccc4)C(=O)[C@@H]3[C@@H]2[C@H](O)[C@@H]2O[C@H]12	7%[11.4 µM]	x	-8%[11.4 µM]	-11%[11.5 µM]	-1%[11.4 µM]	x
CCN1CCN(Cc2ccc(NC(=O)Nc3ccccc3Cl)cc2)CC1	7%	x	8%	-18%	16µM*	x
O=C(CC(Nc1ccccc1)C(=O)O)c1ccccc1 (stereo not given)	5%	>77	-4%	-23%	13µM*	10*
O=C(Nc1ccccc1)N1CCn2c1nc1ccccc12	0%	>77	19%	u	-9%	9.7*
COCCCn1c(C)nc2c(c1=O)c1nc3ccccc3nc1n2CCc1ccccc1	x	x	x	x	5%[25.5 µM]	>26
CCCOc1c(OC)cccc1C1CC(=O)Nc2cc3c(cc21)OCCO3 (stereo not given)	16µM*	>77	u	-6%	-1%	>11
COc1ccc(C(=O)N2CCC3(CCCN(C(=O)Nc4cccc(C#N)c4)C3)CC2)cc1	11%	x	25µM*	-19%	-3%[11.4 µM]	x
O=C(Nc1cnccn1)c1cccc(C(F)(F)F)c1	20µM*	>77	u	-14%	u	>57
SMILES	HEK293 cAMP cs	GBA activity	TSHR agonist	ERK AVP inh	FLuc inh	PK Bst
CO[C@@H]1/C=C\CC(=O)N[C@@H](C)C(=O)OC[C@H](NS(=O)(=O)c2ccc(C)cc2)[C@H](C)/C=C\CC(=O)OC[C@H]1C	-8%[11.4 µM]	x	-5%[11.4 µM]	-6%[11.5 µM]	1%[11.4 µM]	x
CCn1c(=O)cc(SCC(=O)N2CCN(C3CCCCC3)CC2)c2ccccc21	u	>77	u	-20%	-1%	>57
CC1(C)CC23C(=O)CCC(O)C2(C)CCC13 (stereo not given)	x	x	x	-4%	x	x
Clc1ccc2c(N3CCC(CCC4CCN(c5ncnc6cc(Cl)ccc56)CC4)CC3)ncnc2c1	-4%[11.4 µM]	x	-3%[11.4 µM]	12%[11.5 µM]	-1%[11.4 µM]	x
c1cn(-c2ccnc(-c3ccc4c(c3)OCO4)n2)cn1	-13%	x	5%	20µM*	2%[2.29 µM]	x
COc1cccc(C(=O)Nc2cccc(SC)c2)c1	27%	x	x	2%	13µM*	x
Brc1ccccc1-c1nc(-c2ccccc2)no1	28%[11.4 µM]	x	18%[11.4 µM]	38%	3.2µM*	x
Cn1cccc1C(=O)OCc1csc(-c2ccccc2)n1	13%	>77	6%	10%	7.9µM*	9.3*
CCOC(=O)c1cnc(-n2nc(C)cc2C)nc1NC(C)c1ccccc1 (stereo not given)	25µM*	>77	u	-11%	2%	>57
CC(C)c1ccc2oc(-c3cc(N)ccc3O)nc2c1	-15%[11.4 µM]	x	-25%[11.4 µM]	15%	0.5µM*	x
CN(C)c1ncc2nc(-c3cccs3)c(=O)n(-c3ccccc3)c2n1	-10%	x	-4%	-18%	1%[11.4 µM]	x
COC(=O)Cc1nnc(NC(=O)c2ccccc2)s1	10%	x	-1%	11%	-1%	>57
Cc1ccc(-c2nnn(CC(=O)N(Cc3ccco3)C(C(=O)NC(C)(C)C)c3cccs3)n2)o1 (stereo not given)	20µM*	>77	u	-17%	0%	>57
COCCNc1nc(C)nc2c1nc(-c1ccccc1)n2CCCN1CCCCC1C (stereo not given)	25%	x	6%	-9%	x	x
CCN1C(=O)[C@H]2[C@H]3[C@H](O)[C@H](O)C/C(=N/O[C@@H](C)CN4CCCc5nc(C)c(C)cc54)[C@@H]3CC[C@@H]2C1=O	0%[11.4 µM]	x	9%[11.4 µM]	9%[11.5 µM]	0%[11.4 µM]	x
COC(=O)C1=C(N)OC2=C(C(=O)CC(C)(C)C2)C1c1cccs1 (stereo not given)	3.2µM*	x	u	-20%	1%	x
O=C1c2oc3ccc(Br)cc3c(=O)c2C(c2cccnc2)N1Cc1ccco1 (stereo not given)	3%	>77	x	10%	2%	>57
O=C(CN1CCC(c2nc3ccccc3[nH]2)CC1)Nc1ccc2c(c1)OCO2	9%	14*	15%	27%	-2%	>57
Cn1cc(C(=O)c2ccc(Cl)cc2)cc1-c1nc2ccccc2n1C	32µM*	i	u	32µM*	4%	>57
CC(C)n1c(C(=O)OCC(=O)NCc2ccc3c(c2)OCO3)cc2sccc21	7.9µM*	>77	u	-29%	2%	>57
CC(C)(C)N1C(=O)[C@H]2[C@H]3[C@H](O)[C@H](O)C/C(=N/NC(=O)OCc4ccccc4)[C@@H]3CC[C@@H]2C1=O	u	x	u	26%[11.5 µM]	0%[11.4 µM]	x
